{"source": "PubChem BioAssay (NCI)", "note": "Compounds without any hit were thinned out: in the full panel of roughly 83,000, 20% have a hit.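 A percent growth of 40 corresponds to 60% growth inhibition; 0 means no net growth; -100 means all cells died. Active threshold: below 10.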 Values without a mark were called inactive. Active and inactive are the calls of the source.", "data": [{"test_system": "LOX IMVI melanoma", "test": "NCI-60 one-dose screen, 48 h (100 = growth as untreated, 0 = no growth, -100 = all killed)", "conditions": "10 µM unless noted", "values": [{"smiles": "CC(c1ccc(-n2cccn2)cc1)c1cnc(N2CCc3ccc(C(N)=O)cc3C2)s1", "note": "(configuration not stated)", "growth": "66.4%"}, {"smiles": "COc1cc2c(cc1OC)-c1ccc3cc4c(cc3c1N(CCCN1CCCCC1)C2)OCO4", "growth": "32.5%"}, {"smiles": "C[C@@H](C[C@H](CCOCc1cccnc1)c1ccccc1)c1cc2ccccc2o1", "growth": "95.8%"}, {"smiles": "N#Cc1c(N)n2c(nc1=Nc1ccc([N+](=O)[O-])cc1)sc1cc(Cl)ccc12", "growth": "79.4%"}, {"smiles": "C=C1C(=O)O[C@H]2[C@H]1CC/C(C(=O)NCCCCCCCCNC(=O)/C1=C/CC[C@@]3(C)O[C@H]3[C@H]3OC(=O)C(=C)[C@@H]3CC1)=C\\CC[C@@]1(C)O[C@@H]21", "growth": "84%"}, {"smiles": "O=C(NCCOCCOCCOCCNC(=O)c1cc2c(o1)C(=O)c1ccccc1C2=O)NC12CC3CC(CC(C3)C1)C2", "growth": "-46.2% (active)"}, {"smiles": "CCOc1ccc2nc(-c3cccc(OCC(=O)NC(C)C)c3)nc(Nc3ccc(-c4cn[nH]c4)cc3)c2c1", "growth": "-10.8% (active)"}, {"smiles": "CSc1ncc(C)c(Nc2ccc(Cl)cc2)n1", "growth": "107%"}, {"smiles": "O=C1CCC(N2C(=O)c3cccc(NCCCC4CCN(CCNC(=O)c5cc6c(o5)C(=O)c5ccccc5C6=O)CC4)c3C2=O)C(=O)N1", "note": "(configuration not stated)", "growth": "-90.1% (active)"}, {"smiles": "CCOC(=O)C1C(=O)C=C(c2cnccn2)CC1c1ccc(OC)c(OC)c1", "note": "(configuration not stated)", "growth": "100%"}, {"smiles": "OC(CBr)c1ccnc2ccccc12", "note": "(configuration not stated)", "growth": "96.3%"}, {"smiles": "O=C1N(c2ccccc2)C(=S)N[C@]12[C@H](c1ccccc1)C1CCCN1[C@]21C(=O)NC2C=CC(Cl)=C[C@H]21", "note": "(some centres not stated)", "growth": "100%"}]}]}
